Results: ChEMBL document CHEMBL4513216, “Probing the Open Global Health Chemical Diversity Library for Multistage-Active Starting Points for Next-Generation Antimalarials” (ACS Infect Dis, 2020)
The whole screen tested about 69,000 compounds, of which about 8,600 (12%) showed an effect of 50% or more. For the sample, strong results were picked, then their nearest neighbours and some compounds at random.

Tested on: Plasmodium berghei
Experiment: Screen against P. berghei liver stage (PbLuc), transformed with Luciferase, at 10uM
Format: functional, HepG2
Settings: tested at 10 uM

In order of falling INHIBITION:
1. Cc1ccc(-c2noc(CN3CC(n4cc(C)cn4)C3)n2)cc1  90.9%
2. COc1ccc(CC(=O)NC(C)c2nc3cccnc3n2C(C)C)cc1 (configuration not stated)  90.5%
3. Cc1cccc(-c2noc(CN3CC(n4cc(C)cn4)C3)n2)c1  90%
4. COc1ccc(-c2noc(CN3CC(n4cc(C)cn4)C3)n2)cc1  89.5%
5. CCC(NC(=O)C1CCN(S(C)(=O)=O)CC1)c1ccc(C)cc1C (configuration not stated)  88%
6. CCC(NC(=O)C1CCN(S(C)(=O)=O)CC1)c1ccc(OC)cc1 (configuration not stated)  73.6%
7. COc1ccc(C(C)NC(=O)C2CCN(S(C)(=O)=O)CC2)cc1C (configuration not stated)  68.1%
8. O=C(O)c1ccc(CC2CCN(Cc3ccc(-c4cc[nH]n4)o3)C2)cc1 (configuration not stated)  67.8%
9. Cc1cccc(N2CC[C@H]3[C@H](CO[C@@H]3CN(C)Cc3ccco3)C2)n1  65.3%
10. CN(Cc1ccco1)C[C@H]1OC[C@@H]2CCN(Cc3ccsc3)C[C@@H]21  62.4%
11. CCn1ncc2c1CN(CCc1cccc(Cl)c1)CC2COC (configuration not stated)  59.3%
12. CCC(NC(=O)C1CCN(S(C)(=O)=O)CC1)c1ccc(C)c(C)c1 (configuration not stated)  58.5%
13. CN(Cc1ccco1)C[C@H]1OC[C@@H]2CN(c3ncc(F)cn3)CC[C@@H]21  58.3%
14. Cc1cnn(C2CN(Cc3ccc4c(c3)OCCO4)C2)c1  57.5%
15. Cc1ccc(N2CC[C@@H]3[C@@H](CO[C@H]3CNC(=O)c3ccco3)C2)nn1  57.1%
16. COCC1CN(CCOc2ccc(Cl)cc2)Cc2c1cnn2C (configuration not stated)  53.9%
17. COCC1CN(CCc2ccc(OC)c(OC)c2)Cc2c1cnn2C (configuration not stated)  53.9%
18. Cc1ccc(N2CC[C@H]3CO[C@H](CN(C)Cc4ccco4)[C@H]3C2)nn1  53.4%
19. Cc1cc(N2CCN(Cc3ccc(-c4cc[nH]n4)o3)CC2)cc(C)n1  52.4%
20. Cc1cnn(C2CN(Cc3nc(-c4ccccn4)no3)C2)c1  51.1%
21. CCOCC1CN(CCc2ccccc2)Cc2c1cnn2C (configuration not stated)  50%
22. Cn1ncc2c1CN(Cc1ccccc1F)CC2COCC1CC1 (configuration not stated)  49.3%
23. CCOc1ccc(C(C)NC(=O)N2CCC(C(N)=O)CC2)cc1OC (configuration not stated)  47.4%
24. CCN(CC)C1COc2c(cc(Br)c(C)c2C)C1=O (configuration not stated)  47.1%
25. Cc1cccc(N2CC[C@H]3CO[C@H](CN(C)Cc4ccco4)[C@H]3C2)n1  46.4%
26. CCN(Cc1ccc2c(c1)OCCO2)C(=O)NC(C)Cn1cccn1 (configuration not stated)  45.7%
27. Cc1cccc(S(=O)(=O)N2C[C@@H]3C[C@H](C(=O)NCC(C)C)[C@H](C2)O3)c1  45.2%
28. c1ccc(CN2CCCC(CNc3ncnc4c3CCNCC4)C2)cc1 (configuration not stated)  45%
29. CO[C@H]1C[C@@H](O)C12CCN(CCOc1ccc(Cl)cc1)CC2  44.6%
30. COc1ccc(C(C(=O)O)N2CCN(C3CCCC3)CC2)cc1C (configuration not stated)  43%
31. CC(C)CN(CC(O)c1ccc(F)cc1)C(=O)c1cc[nH]n1 (configuration not stated)  39.5%
32. CCn1ncc2c1C(COC)CN(Cc1ccco1)C2 (configuration not stated)  39.2%
33. Cc1cc(S(=O)(=O)NC(C)(C)CN)c(F)cc1F  37.6%
34. Cc1noc([C@H]2C[C@H]3OCC[C@H]3N(Cc3ccc(F)cc3)C2)n1  35.7%
35. CC(=O)N1CCCN(C(=O)NCCOc2ccc3c(c2)CCC3)CC1  35.15%
36. CCOCc1nc2c(c(N3CCCn4nc(C)cc4C3)n1)CCNCC2  34.9%
37. CCC(NC(=O)C1CCN(S(C)(=O)=O)CC1)c1ccc(C)cc1 (configuration not stated)  33%
38. Cc1cnn(C2CN(CC(O)COCc3ccc4c(c3)OCO4)C2)c1 (configuration not stated)  32.3%
39. CCC(NC(=O)c1nn(C)cc1C(=O)O)c1ccc(C)cc1C (configuration not stated)  32.3%
40. NC(=O)Cn1cc(NC(=O)N2CCC(c3ccccc3)CC2)cn1  31.65%
41. O=C(CC1CCCC1)N1CCn2cc(Cn3cccn3)nc2C1  31.1%
42. Cc1occc1C(=O)N1CCC2(CC1)CN(Cc1nccs1)CCO2  30.3%
43. CN1CCN(C2CCN(C(=O)CCC3CCCC3)CC2)CC1  29.8%
44. Cc1cnn(C2CN(Cc3nc(C(C)(C)C)no3)C2)c1  29.4%
45. CCOCCCNC(=O)C1(C)CCC(=O)N1c1cc(OC)ccc1OC (configuration not stated)  28.3%
46. CN(Cc1ccco1)C[C@H]1OC[C@@H]2CCN(Cc3cccs3)C[C@@H]21  25.4%
47. Fc1ccc(N2CCCN(Cc3ccc(-c4cc[nH]n4)o3)CC2)cc1  23.7%
48. CCC(NC(=O)C1CCN(S(C)(=O)=O)CC1)c1ccc(OC)c(C)c1 (configuration not stated)  23.5%
49. O=C(c1cnccn1)N1CCC2(CCN(Cc3ccsc3)C2)CC1  23.3%
50. Cc1cnn(C2CN(CC(O)c3ccc4c(c3)OCCO4)C2)c1 (configuration not stated)  23.2%
51. CCOC(=O)[C@H]1CNC[C@H]1C(=O)OCC  22%
52. CCC(NC(=O)C1CCN(S(=O)(=O)N(C)C)CC1)c1ccc(C)c(C)c1 (configuration not stated)  21.8%
53. Cc1cnn(CC2CN(Cc3nc(-c4ccccn4)no3)CCO2)c1 (configuration not stated)  21.6%
54. c1ccc(CN2CCc3nnc(COc4ccccn4)n3CC2)nc1  21.5%
55. COCC1CN(c2ccc(C)nn2)Cc2cnn(C)c21 (configuration not stated)  20.6%
56. CC(CNC(=O)c1cn(-c2ccccc2)nn1)Cn1cccn1 (configuration not stated)  20.2%
57. CCOCC1CN(CCOc2ccc(Cl)cc2)Cc2c1cnn2C (configuration not stated)  19.8%
58. Cc1cc(C)n(CC(=O)N2CCC(c3ccn4nccc4n3)CC2)n1  19.5%
59. COc1ccc(-c2cc(C3(O)CCN(C)CC3)on2)cc1  19.3%
60. Cc1cnn(CCNCc2c(C)nn(C)c2Cl)c1  19.2%
61. Cc1ccc(CN2CC[C@H]3CO[C@H](CN(C)Cc4ccco4)[C@H]3C2)s1  18.7%
62. CCn1ncc2c1CN(C(=O)Cc1ccccn1)CC2COC (configuration not stated)  18.3%
63. Cc1cnn(C2CN(Cc3nc(-c4cccnc4)no3)C2)c1  18.2%
64. COCCN1CCn2cc(CNC(=O)c3cnn(C)c3)nc2C1  16.8%
65. CN(c1ccncn1)C1CC2(CCN(C(=O)c3cccn3C)C2)C1 (configuration not stated)  15.9%
66. Cc1cc(N(C)C)nc(C2(C)CCCN2C(=O)c2ccccc2)n1 (configuration not stated)  15.9%
67. Cc1cnn(C2CN(Cc3nc(-c4ccsc4)no3)C2)c1  15.5%
68. Cc1cccc(-c2noc(CN3CC(n4cccn4)C3)n2)c1  14.1%
69. O=C(NCc1ccco1)[C@@H]1CC[C@@H]2[C@@H](CCN2CC2CC2)O1  12.3%
70. CN(Cc1ncc(-c2ccccc2C(=O)O)s1)c1ncccn1  12%
71. O=C(O)c1ccccc1C1CCN(Cc2ccc(-c3cc[nH]n3)o2)C1 (configuration not stated)  9.16%
72. CN(Cc1cccnc1)C[C@@H]1OC[C@H]2CN(Cc3ccco3)CC[C@H]21  8.03%
73. O=C(NCCC1=CCCCC1)Nc1cc(C(F)(F)F)c[nH]c1=O  7.27%
74. CSc1ccc(C(=O)C2CCCN(C(=O)CCn3cnnn3)C2)cc1 (configuration not stated)  5.91%
75. Cc1ncsc1C(=O)N1CCCC(c2cc(C(F)F)n3ncnc3n2)C1 (configuration not stated)  5.11%
76. Cc1nc(CNC(=O)NC(C)c2ccc3c(c2)OCCCO3)cs1 (configuration not stated)  1.04%
77. CNC(=O)[C@H]1C[C@@H]2CN(S(=O)(=O)c3ccc(C)c(F)c3)C[C@@H]2N1C  0.542%
78. O=C(NC[C@H]1OC[C@@H]2CCN(c3ccccn3)C[C@@H]21)c1ccco1  -0.804%
79. Cc1cccn2c(NC(C)(C)C)c(C3CCN(C(=O)C4CC4)CC3)nc12  -4.49%
80. CCC(NC(=O)C1CCN(S(C)(=O)=O)CC1)c1ccc(OC)c(OC)c1 (configuration not stated)  -6.53%
81. Cc1cn[nH]c1C1COCCN1C(=O)c1ccc2c(c1)CCCC2 (configuration not stated)  -6.88%
82. Cc1cnc(C)c(N2CCN(Cc3ccc(-c4cc[nH]n4)o3)CC2)n1  -7.48%
83. CCc1ccc(CN2CCC(c3ccccc3C(=O)O)C2)nc1 (configuration not stated)  -8.66%
84. CCOc1c(CNCCCn2ccnc2)cc(Cl)cc1OC  -9.2%
85. Cc1ccc(-c2nnc(CN3CC(n4cc(C)cn4)C3)o2)cc1  -9.72%
86. O=C(O)c1ccc(C2CCCN(Cc3ccc(-c4cc[nH]n4)o3)C2)cc1 (configuration not stated)  -10.4%
87. CN(C)CC1CN(Cc2nc(-c3ccccn3)no2)CCO1 (configuration not stated)  -11.4%
88. Cc1csc(C(Cc2ccsc2)NC(=O)C2CCN(S(C)(=O)=O)CC2)n1 (configuration not stated)  -11.7%
89. CC(=O)N(Cc1noc(C2CC2)n1)C1CCN(CC(=O)NC2CC2)C1 (configuration not stated)  -11.9%
90. CCOCC1CN(CCOCc2ccccc2)Cc2c1cnn2C (configuration not stated)  -14.3%
91. CN(Cc1ccco1)C[C@H]1OC[C@@H]2CCN(Cc3ccccn3)C[C@@H]21  -14.7%
92. COc1cccc(CC(=O)NC(C)c2nc3cccnc3n2C(C)C)c1 (configuration not stated)  -17.7%
93. COc1ccc(-c2noc(CN3CC(n4cccn4)C3)n2)c(OC)c1  -18%
94. CC(C)OC(=O)[C@@H]1CCN(C(=O)c2ccccn2)[C@@H]1c1ccc(F)cc1  -18.8%
95. O=C(Cc1ccccn1)N1CCC(O)(Cn2ccc3ccncc32)CC1  -21.4%
96. Cc1ccc(CN2CCC3(CCCC(=O)N3)CC2)s1  -24.5%
97. COc1ccccc1CC(=O)NC(C)c1nc2cccnc2n1C(C)C (configuration not stated)  -29.8%
98. c1ccc2c(c1)COC1(CCCCC1)N2  -30%
99. Cc1cccc(N2CC[C@@H]3[C@@H](CO[C@H]3CNS(C)(=O)=O)C2)n1  -39.4%
100. Cc1cccc(N2CC[C@@H]3[C@@H](CO[C@H]3CNC(=O)c3ccco3)C2)n1  -44.2%
101. CN(Cc1ccco1)C[C@@H]1OC[C@H]2CN(Cc3nccs3)CC[C@H]21  -46.8%
102. CN(Cc1ccco1)C[C@H]1OC[C@@H]2CCN(Cc3ccncc3)C[C@@H]21  -46.8%
